The campaign covered roughly 220,000 compounds. About 910 (0.41%) were called active.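 How the source made its calls: active means primary inhibition above the hit cutoff, then over 50% inhibition at one or more dose response concentrations (cut at about 23% in these data, passing the limit was not always enough); inconclusive means conflicting primary data, or primary hits not chosen for dose response; inactive means low primary inhibition, or under 50% at every dose.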 The sample as a whole holds a higher share of actives than the screen did. Entries with a potency or affinity are not part of this list.
The compounds below were run against Aminopeptidase N (Plasmodium falciparum (isolate 3D7)) (UniProt O96935) (assay: P. falciparum M1AAP inhibitors, biochemical, fluorogenic H-Leu-NHMec substrate, 1536-well (AID 1445;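 further: plate controls were DMSO full reaction for no effect and no enzyme background for full effect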)). Details: recombinant M1AAP, H-Leu-NHMec fluorogenic kinetic assay; at 30 µM, stronger effect = higher value unless noted.
Aminopeptidase N (Plasmodium falciparum (isolate 3D7)), sequence (O96935 whole entry, looked up): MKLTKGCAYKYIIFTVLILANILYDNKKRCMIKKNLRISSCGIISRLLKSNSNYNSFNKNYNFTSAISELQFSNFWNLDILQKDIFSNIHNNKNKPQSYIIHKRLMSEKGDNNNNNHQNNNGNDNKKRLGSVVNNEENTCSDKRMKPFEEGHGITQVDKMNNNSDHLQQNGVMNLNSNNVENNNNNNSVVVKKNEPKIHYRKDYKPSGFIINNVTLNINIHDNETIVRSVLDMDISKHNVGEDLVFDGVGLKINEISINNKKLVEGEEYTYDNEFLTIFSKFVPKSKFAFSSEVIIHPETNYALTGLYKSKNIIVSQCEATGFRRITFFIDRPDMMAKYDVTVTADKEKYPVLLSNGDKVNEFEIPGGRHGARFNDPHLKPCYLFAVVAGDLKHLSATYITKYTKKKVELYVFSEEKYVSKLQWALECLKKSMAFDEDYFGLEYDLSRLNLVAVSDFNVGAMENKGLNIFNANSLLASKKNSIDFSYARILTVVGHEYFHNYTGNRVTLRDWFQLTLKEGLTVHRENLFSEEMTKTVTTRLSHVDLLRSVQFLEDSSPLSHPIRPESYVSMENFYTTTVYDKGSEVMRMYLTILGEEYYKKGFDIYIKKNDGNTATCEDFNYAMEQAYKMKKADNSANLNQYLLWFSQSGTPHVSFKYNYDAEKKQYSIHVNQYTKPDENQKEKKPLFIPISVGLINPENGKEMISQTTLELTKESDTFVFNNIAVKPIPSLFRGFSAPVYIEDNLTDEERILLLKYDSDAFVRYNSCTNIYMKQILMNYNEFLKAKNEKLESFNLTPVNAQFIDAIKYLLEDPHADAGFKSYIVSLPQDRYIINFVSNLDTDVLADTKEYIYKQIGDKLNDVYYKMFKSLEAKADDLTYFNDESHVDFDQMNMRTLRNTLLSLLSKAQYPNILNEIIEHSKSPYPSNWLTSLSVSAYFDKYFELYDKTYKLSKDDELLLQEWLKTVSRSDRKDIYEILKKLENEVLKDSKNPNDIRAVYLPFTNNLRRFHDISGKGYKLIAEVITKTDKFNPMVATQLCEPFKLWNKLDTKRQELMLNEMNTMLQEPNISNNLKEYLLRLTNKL

| SMILES | inhibition |
| --- | --- |
| COC(=O)c1ccc(-n2nnnc2SC)cc1 | 26.3% (active) |
| O=C(Nc1scc(-c2ccccc2)c1C(=O)O)c1ccco1 | 13.6% (inactive) |
| CC(=O)c1ccc(OC(C)C)c(CSc2nc(O)cc(=O)[nH]2)c1 | 36.7% (inactive) |
| N=C1/C(=C/c2coc3ccccc3c2=O)C(=O)N=C2SC(c3ccco3)=NN12 | 18.6% (inactive) |
| COC(=O)c1cc(C(=O)NCCN2C(=O)S/C(=C\c3cccs3)C2=O)cc([N+](=O)[O-])c1 | 9.47% (inactive) |
| CC1(C)Nc2ccccc2C(=O)N1NC(=O)c1ccccc1 | 22.7% (inactive) |
| CCOC(=O)c1[nH]c2ccc(OC)cc2c1NC(=O)c1cccc(OC)c1 | 3.82% (inactive) |
| COC(=O)CN1C(=O)C2(C(C#N)=C(N)Oc3c2c(C)nn3-c2ccccc2)c2ccccc21 (stereo not drawn) | 4.95% (inactive) |
| O=C(CN1CCOCC1)NNc1nc(-c2ccccc2)c2cc(Br)ccc2n1 | 20.7% (inactive) |
| O=C(Nc1ccc2c(c1)OCO2)C1CCN(S(=O)(=O)c2cccs2)CC1 | 3.56% (inactive) |
| COc1ccc(NC(=O)CSc2nnc(Cc3cccn3C)n2-c2ccc(F)cc2)cc1 | 23.8% (active) |
| COc1ccc(N(CC(=O)Nc2ccccc2C(=O)O)S(=O)(=O)c2ccc(C)c([N+](=O)[O-])c2)cc1 | 6.07% (inactive) |
| O=c1c2c(nc3nc(NCc4cccc(Cl)c4)[nH]n13)CCC2 | 9.8% (inactive) |
| Cc1c(C(=O)OC2CCCC2)[nH]c2c1C(=O)CC(c1ccco1)C2 (stereo not drawn) | 25.6% (active) |
| Cc1ccc(S(=O)(=O)N(C)C)cc1NC(=O)c1sccc1Cl | 0.57% (inactive) |
| Cc1cc(NS(=O)(=O)c2ccc(Nc3nc(-c4sc(C)nc4C)cs3)cc2)no1 | 23.9% (active) |
| O=C(CNC(=O)c1ccncc1)N/N=C/c1ccc(O)cc1O | 3.55% (inactive) |
| S=c1[nH]c(-c2ccccc2)cn1/N=C/c1cccnc1 | 1.39% (inactive) |
| COC(=O)c1ccc(COc2ccc(/C=N/Nc3cccc(C(=O)O)c3)cc2)cc1 | 5.29% (inactive) |
| CCn1c(SCC(=O)N2CCCC2)nnc1-c1ccc(S(=O)(=O)N2CCCCCC2)cc1 | 17.8% (inactive) |
| CCOC(=O)c1c(C)oc2ccc(NS(=O)(=O)c3cccs3)cc12 | 17.3% (inactive) |
| Cc1cccc(OCC(=O)Nc2cccc(-c3nnc(-c4ccccc4)o3)c2)c1C | 24% (active) |
| COc1cccc(C2c3c(oc4ccccc4c3=O)C(=O)N2CCCN2CCOCC2)c1 (stereo not drawn) | 7.18% (inactive) |
| COCC1CCN(Cc2cn(-c3ccccc3F)nc2-c2cc(C)sc2C)CC1 | 0.56% (inactive) |

| SMILES | inhibition |
| --- | --- |
| CN(C)CCCNc1ncnc2scc(-c3ccccc3)c12 | -12.9% (inactive) |
| COc1ccccc1N=Cc1nc(-c2ccccc2)oc1OC(C)=O | 19.1% (inactive) |
| C=CCn1c(=NC(=O)CC)n(C)c2ccccc21 | 0.56% (inactive) |
| CC(C)NC(=S)N(C)C1(c2ccccc2Cl)CCCCC1=O (stereo not drawn) | 2.06% (inactive) |
| NS(=O)(=O)c1ccc(CCn2c(=S)[nH]c3ccc(F)cc3c2=O)cc1 | -3.16% (inactive) |
| O=C(CNC(=O)c1ccncc1)N/N=C/c1ccc(Br)cc1 | 7.31% (inactive) |
| NS(=O)(=O)c1ccc(N2N=C(c3ccccc3)CC2c2ccccc2)cc1 (stereo not drawn) | 19.1% (inactive) |
| COc1ccc(C(=O)Nn2c(SCC(=O)NCc3ccco3)nc3ccccc3c2=O)cc1 | 1.81% (inactive) |
| CC1=NNC(=O)C1Oc1ccccc1 (stereo not drawn) | 3.86% (inactive) |
| CCCCCCC(=O)N(O)C1CC(=O)N(Cc2ccccc2)C1=O (stereo not drawn) | 37.9% (active) |
| C=CCn1c(C(CC)CC(C)(C)O)n[nH]c1=S (stereo not drawn) | -5.97% (inactive) |
| CCOC(=O)c1ccc(-n2c(C)nc3ccccc3c2=O)cc1 | 3.03% (inactive) |
| CN1c2ccsc2C(O)=C(C(=S)Nc2ccccc2)S1(=O)=O | 7.91% (inactive) |
| CCOc1cccc(OCCOCCn2cnc3ccccc3c2=O)c1 | 0.65% (inactive) |
| COc1ccc(N2CCN(C(=O)CN3CCN(C(c4ccccc4)c4ccccc4)CC3)CC2)cc1 | 3.02% (inactive) |
| CCOC(=O)N1CCN(C(=O)CCCOc2ccccc2)CC1 | 3.31% (inactive) |
| COC(=O)C1=C(N)Oc2cc(C)n(CC3CCCO3)c(=O)c2C1c1ccc(Cl)cc1 (stereo not drawn) | 10.9% (inactive) |
| O=C1NC(=S)N/C1=C/c1cc([N+](=O)[O-])ccc1O | 27.2% (active) |
| CC(C)(C)NC(=O)C(=O)NNC(=O)COc1ccccc1 | 20.1% (inactive) |
| CC(=O)Nc1ccc(S(=O)(=O)NCC(=O)OCC(=O)NC(=O)c2cccn2C)cc1 | 3.48% (inactive) |
| O=C(Nc1nc2nc(-c3ccccc3)cc(=O)n2[nH]1)c1ccccc1 | -0.35% (inactive) |
| CCC1CCc2[nH]nc(C(=O)O)c2C1 (stereo not drawn) | 7.24% (inactive) |
| COc1cc(NC(=O)CN(C)Cc2cccc(F)c2)c(C)cc1[N+](=O)[O-] | 13.2% (inactive) |
| O=C(O)C1CCN(C(=O)CSc2nc3ccccc3s2)CC1 | -1.91% (inactive) |

| SMILES | inhibition |
| --- | --- |
| Cc1nc(SCC(=O)NCc2cccs2)nc(C)c1C | 1.91% (inactive) |
| COc1ccc(N/C(C)=C2/C(=O)C(=O)N(CCO)C2c2ccc(Br)cc2)cc1 (stereo not drawn) | 7.27% (inactive) |
| COC(=O)c1cccc(Nc2nc(-c3cccnc3)nc3ccccc23)c1 | 0.67% (inactive) |
| CN(C)CCCN1C(=O)c2oc3ccccc3c(=O)c2C1c1cccs1 (stereo not drawn) | 10.7% (inactive) |
| CC(=O)c1cc(-c2ccccc2)n(CC(=O)NC(C)(C)C)c1C | 5.46% (inactive) |
| CCCc1nc2ccccc2c(=O)n1/N=C/c1ccc(O)cc1 | -1.67% (inactive) |
| COc1ccc(-n2c(COc3cccc4cccnc34)nnc2SCC(=O)O)cc1 | -1.59% (inactive) |
| COc1ccc(-n2c(=O)c3c4c(sc3n(CC(N)=O)c2=O)CCCCC4)cc1 | 4.45% (inactive) |
| CC(=O)COC(=O)C1CC(=O)N(c2ccc(C)c(C)c2)C1 (stereo not drawn) | 3.99% (inactive) |
| CCOc1ccc(N2CC(=O)N/C2=N\c2nc(C)cc(C)n2)cc1 | 0.69% (inactive) |
| CN(C)c1ccc(/C=N/NC(=O)CCCO)cc1 | 16.7% (inactive) |
| COc1ccccc1NS(=O)(=O)c1ccc(N/N=C/c2ccccc2OCC(=O)O)c([N+](=O)[O-])c1 | 13.1% (inactive) |
| CC1(C)CC(=O)C(C=NCCc2ccc(S(N)(=O)=O)cc2)=C(O)C1 | 12% (inactive) |
| COc1ccc(NC(=O)CSc2nnc(-c3ccccc3C)n2C)cc1 | 27.4% (active) |
| COC(=O)c1ccc(S(=O)(=O)N2CCCN(Cc3ccccc3)CC2)n1C | -2.02% (inactive) |
| CC(C)(C)c1cc(C(=O)N/N=C/c2ccccc2O)n(-c2ccccc2)n1 | 11.1% (inactive) |
| COc1ccc(NC(=O)C2CCN(S(=O)(=O)c3cccc4cccnc34)CC2)cc1OC | 2.6% (inactive) |
| CCC(CC)c1nnc(NC(=O)c2ccc3ccccc3n2)s1 | 44% (inactive) |
| COc1cccc(S(=O)(=O)Nc2ccc(C(=O)Nc3ccncc3)cc2)c1 | -3.5% (inactive) |
| CCCCCCCc1ccc(C2NC(=S)NC3=C2C(=O)c2ccccc23)cc1 (stereo not drawn) | 3.12% (inactive) |
| CCc1nnc(NS(=O)(=O)c2ccc(NC(=S)NC(=O)/C=C/c3ccccc3)cc2)s1 | 13.3% (inactive) |
| COC(=O)CSc1[nH]c2ccc(F)cc2c1[N+](=O)[O-] | 13% (inactive) |
| Cc1oc2c(CN3CCCC3)c(O)ccc2c(=O)c1-c1ccccc1 | 9.3% (inactive) |
| Cc1ccc(S(=O)(=O)NN=C2CCN(Cc3ccccc3)CC2)cc1 | 4.22% (inactive) |

| SMILES | inhibition |
| --- | --- |
| Cc1cccc(OCC(=O)NCC(=O)N/N=C/c2cccnc2)c1 | 8.13% (inactive) |
| COc1cc(CNc2ccc(O)cc2)cc(Br)c1OCc1ccccc1F | 7.46% (inactive) |
| Cn1c(Cc2ccccc2)nnc1SCC(=O)NC1CCCCC1 | -1.27% (inactive) |
| COC(=O)C1=C(C(=O)OC)[C@@H]2N(Cc3ccccc3)c3ccccc3[C@@]23C[C@@H](C(=O)OC)N=C3N1 | 7.23% (inactive) |
| COc1cc(C(=S)N2CCOCC2)ccc1OC(=O)c1cc([N+](=O)[O-])cc([N+](=O)[O-])c1 | 4.71% (inactive) |
| CCNC(=S)N(CCc1ccc(S(N)(=O)=O)cc1)C1CC(=O)N(c2ccccc2)C1=O (stereo not drawn) | 2.82% (inactive) |
| CC(C)Cn1c2c(c(O)c(C(=O)Nc3ncccc3O)c1=O)CCCC2 | 16.5% (inactive) |
| O=C(NCc1ccccc1)C(c1ccc(F)cc1)N(Cc1ccc2c(c1)OCO2)C(=O)Cn1nnc(-c2cccs2)n1 (stereo not drawn) | 1.31% (inactive) |
| CCCC(c1nnnn1CC1CCCO1)N1CCN(c2ccccc2)CC1 (stereo not drawn) | 7.5% (inactive) |
| Cc1ccc(NC(=O)c2cc([N+](=O)[O-])ccc2N2CCCC2)cc1 | 9.65% (inactive) |
| Cc1ccc2c(c1)c1nnc(SCC(=O)N3CCN(c4ccc(F)cc4)CC3)nc1n2CC(=O)O | 2.3% (inactive) |
| CCOc1ccc(C(=O)N/N=C(/C)C2C(=O)c3ccccc3C2=O)cc1 | 4.51% (inactive) |
| Cc1ccc(C(=O)CC2(O)C(=O)Nc3ccccc32)s1 (stereo not drawn) | -3.92% (inactive) |
| Cc1ccc2cc(CN(Cc3ccco3)S(=O)(=O)c3c(C)ccc4nsnc34)c(=O)[nH]c2c1 | 8.06% (inactive) |
| CC1(C)OC2OC(C(=O)N/N=C/c3ccccc3F)C3OC(C)(C)OC3C2O1 (stereo not drawn) | -0.42% (inactive) |
| COc1ccc(C(=O)Nc2cc(C(=O)NCCc3ccccc3)ccc2Cl)cc1 | 13.3% (inactive) |
| O=c1c2ccccc2nc2n1CC/C2=C\c1ccccc1[N+](=O)[O-] | 1.69% (inactive) |
| Cc1nc(SCc2ccccc2C)n[nH]1 | -7.66% (inactive) |
| Cc1cc(C(=O)OCC(=O)NCc2ccc(Cl)cc2)c(C)o1 | -6.7% (inactive) |
| CSc1cc(-c2ccc(Cl)cc2)[nH]c(=O)c1C#N | 0.84% (inactive) |
| COc1cccc(C(=O)NCc2ccccc2OC)c1 | 0.04% (inactive) |

Reference: PubChem BioAssay AID1445 (SRMLSC, 2008)
